Inconclusive results are not listed. Calls of active or inactive are those of the source. The call rests on the fitted dose curve; in most records, active means well fitted curve in the direction sought with a large enough effect; inconclusive means small, poorly fitted or top-dose-only effect, or another doubt; inactive means no such curve, though single readings can be large; an effect the other way counts as inactive or inconclusive.
Assays:
[1] = Cell Viability - LYMP2-004 (AID 966); further: nearly all actives have a fitted effect of over 65% in size
How it was run: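 Viable-cell number estimated from ATP luminescence (CellTiter-Glo) in 2500 human lymphoblastoid cells/well after 24 hr at 37 C with compound. AC50 fitted to the standard Hill equation.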

[2] = Cell Viability - LYMP2-005 (AID 967); further: series mostly up to about 92 µM
How it was run: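 Human lymphoblastoid LYMP2-005 cells, 2,500 per well in complete medium, rested 5 h at 37C then compound-treated 24 h at 37C. Intracellular ATP read by CellTiter-Glo luminescence after 30 min at room temperature; AC50 from Hill-equation fits of concentration-response data.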

[3] = Cell Viability - LYMP2-009 (AID 968); further: series mostly up to about 92 µM; nearly all actives have a fitted effect of over 55% in size
[4] = Cell Viability - LYMP2-011 (AID 969);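 further: cells exposed to compound for 24 hours; nearly all actives have a fitted effect of over 60% in size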
How it was run: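 Cells seeded at 2500 per well rest 5 hr before compound addition, then incubate 24 hr at 37 C. CellTiter-Glo reagent is added for 30 min at room temperature before luminescence detection.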

[5] = Cell Viability - LYMP2-013 (AID 970); further: series mostly up to about 92 µM; nearly all actives have a fitted effect of over 55% in size
How it was run: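 In complete culture medium, human lymphoblastoid cells were dosed for 24 hr at 37 C, with tetraoctylammonium bromide (6.4pM to 92 uM) as positive control. Viability reflects luciferase-based ATP signal; AC50 derived from concentration-response curves.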

[6] = Cell Viability - LYMP2-015 (AID 971); further: nearly all actives have a fitted effect of over 55% in size
How it was run: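 AC50 values reflect Hill-model fits of ATP-based luminescence (CellTiter-Glo) from a human lymphoblastoid line, 2500 cells/well, treated 24 hr at 37 C.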

[7] = Cell Viability - LYMP2-017 (AID 972);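 further: series mostly up to about 92 µM; cells exposed to compound for 24 hours at 37 °C; nearly all actives have a fitted effect of over 55% in size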
How it was run: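 In this qHTS format, lymphoblastoid cells in complete medium receive test compound for a day at 37 C before ATP content is quantified by luciferase luminescence. Reported AC50 figures come from standard Hill-equation curve fitting.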

[8] = Cell Viability - LYMP2-019 (AID 973); further: nearly all actives have a fitted effect of over 55% in size
How it was run: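 AC50 values come from Hill-equation modelling of qHTS concentration-response curves, where viability is measured as luciferase-based ATP luminescence in the lymphoblastoid line after 24 hr compound exposure in complete culture medium.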

[9] = Cell Viability - LYMP2-025 (AID 976); further: series mostly up to about 92 µM
How it was run: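 Luminescent ATP readout after 24 hr treatment of a human lymphoblastoid line (LYMP2-025, 2500 cells/well, 37 C). Reagent developed 30 min at room temperature; AC50 fitted with the Hill equation.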

[10] = Cell Viability - LYMP2-002 (AID 977);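 further: series mostly up to about 92 µM; compound exposure lasted 24 h at 37 °C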
How it was run: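 In this qHTS viability screen, 2500 human lymphoblastoid cells per well receive compound for 24 hr at 37 C, and luciferase-based ATP luminescence gives the viability signal. Tetraoctylammonium bromide serves as positive control.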

[11] = Cell Viability - LYMP2-006 (AID 978);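 further: series mostly up to about 92 µM; cells exposed to compound for 24 hours; nearly all actives have a fitted effect of over 60% in size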
How it was run: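 Human lymphoblastoid cells (LYMP2-006), 2500/well in complete medium, were treated with compound for 24 hr at 37 C. Cellular ATP was read by CellTiter-Glo luminescence after 30 min, and AC50 values came from Hill-equation fits of concentration-response data.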

[12] = Cell Viability - LYMP2-007 (AID 979);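 further: cells exposed to compound for 24 h before reading; nearly all actives have a fitted effect of over 60% in size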
How it was run: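 Measured via luciferase-based ATP quantitation: lymphoblastoid cells, 24 hr compound exposure at 37 C, AC50 from Hill fits.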

[13] = Cell Viability - LYMP2-008 (AID 980); further: nearly all actives have a fitted effect of over 60% in size
How it was run: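 Measured: ATP-dependent luminescence, proportional to viable cell number, in human lymphoblastoid cells treated 24 hr with compound in complete culture medium. Values are AC50s from Hill-equation modelling of qHTS titrations.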

[14] = Cell Viability - LYMP2-010 (AID 981)
How it was run: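 This 24 hr viability screen uses LYMP2-010 lymphoblastoid cells, quantifies ATP via luciferase luminescence, and derives AC50 from Hill fits of qHTS concentration-response data.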

[15] = Cell Viability - LYMP2-012 (AID 982)
[16] = Cell Viability - LYMP2-014 (AID 983); further: series mostly up to about 92 µM; nearly all actives have a fitted effect of over 50% in size
How it was run: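 Quantitative HTS in lymphoblastoid cells: 24 hr compound exposure, then CellTiter-Glo ATP luminescence. Positive control was tetraoctylammonium bromide, 6.4pM to 92 uM.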

[17] = Cell Viability - LYMP2-016 (AID 984)
How it was run: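 Human lymphoblastoid LYMP2-016 cells, 2500 per well, treated with compounds for 24 h at 37 C. Viability read as intracellular ATP by CellTiter-Glo luminescence after 30 min at room temperature; AC50 from Hill fits of concentration-response.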

[18] = Cell Viability - LYMP2-018 (AID 985); further: nearly all actives have a fitted effect of over 50% in size
How it was run: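 In this qHTS viability assay, cells are treated for 24 hr and cellular ATP is quantified by luciferase-based luminescence, with tetraoctylammonium bromide as positive control.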

[19] = Cell Viability - LYMP2-023 (AID 975)
How it was run: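 In this qHTS, ATP-based luciferase luminescence (CellTiter-Glo) is quantified in human lymphoblastoid cells after 24 hr compound treatment at 37 C; tetraoctylammonium bromide serves as positive control. Concentration-response curves are Hill-fitted to give AC50.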

[20] = Cell Viability - LYMP2-021 (AID 974)
How it was run: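 In qHTS format, compounds are tested against 2500 lymphoblastoid cells per well for 24 h; viable cell number is inferred from ATP-driven luciferase light, and Hill-equation fitting yields AC50 values.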

Measured: Potency

CC(=O)c1nccs1
not listed: [19] | [20]
inactive: all other assays above

CC(C)(C)c1ccc(OCC2CO2)cc1 (stereo unspecified)
not listed: [20]
inactive: all other assays above

CC/C=C/C#N
not listed: [7] | [14]
inactive: all other assays above

Cc1ccc2c(c1[N+](=O)[O-])C(=O)c1ccccc1C2=O
not listed: [7]
inactive: all other assays above

CCOCC(=O)O
not listed: [7]
inactive: all other assays above

CC(C)Cc1nccs1
not listed: [20]
inactive: all other assays above

Nc1cccc(N)c1
not listed: [9] | [20]
inactive: all other assays above

O=[N+]([O-])c1c(Cl)cc(Cl)cc1Cl
not listed: [7]
inactive: all other assays above

CC/C(C)=N/O
not listed: [2] | [12]
inactive: all other assays above

CCCOCC(C)O (stereo unspecified)
not listed: [7] | [20]
inactive: all other assays above

CC(C)N(C)C
not listed: [2]
inactive: all other assays above

CCOc1cccc(N)c1
not listed: [2]
inactive: all other assays above

NC(=O)/N=N/C(N)=O
not listed: [5] | [14]
inactive: all other assays above

CCOc1ccccc1N
not listed: [2] | [14]
inactive: all other assays above

C1CCC2OC2C1 (stereo unspecified)
not listed: [2]
inactive: all other assays above

CC(C=O)Cc1ccc(C(C)(C)C)cc1 (stereo unspecified)
not listed: [7] | [19]
inactive: all other assays above
